Test [1] is described as follows: Quantitative High-Throughput drug screen in 47 multiple myeloma cell lines against the NCATS MIPE library collection: Delta47_JCRB cell viability assay (AID 1918925; note: nearly all actives have a fitted effect of over 45% in size). As to conditions: Delta47 myeloma viability, CellTiter-Glo ATP, 48 h; series mostly up to 45.8 µM. In a few lines:
(§1)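 Relative luminescence from CellTiter-Glo served as the viability signal, referenced to DMSO-treated (100%) and cell-free medium (0%) controls. Treatment lasted 48 hours at 37C with 500 cells per well.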
For orientation: ATP-based viability assays read luminescence as a measure of living cells.

Test [2] is described as follows: Quantitative High-Throughput drug screen in 47 multiple myeloma cell lines against the NCATS MIPE library collection: EJM_DSMZ cell viability assay (AID 1918926; note: nearly all actives have a fitted effect of over 30% in size). As to conditions: EJM myeloma cell viability, CellTiter-Glo ATP, 48 h; series mostly up to 45.8 µM. A digest of the protocol: as §1
Test [3] in a line: Quantitative High-Throughput drug screen in 47 multiple myeloma cell lines against the NCATS MIPE library collection: AMO1_DSMZ cell viability assay (AID 1918927; note: nearly all actives have a fitted effect of over 30% in size). The settings on record: AMO1 myeloma cells viability, CellTiter-Glo ATP luminescence, 48 h; series mostly up to 45.8 µM. A digest of the protocol:
as §1

The nature of test [4]: Quantitative High-Throughput drug screen in 47 multiple myeloma cell lines against the NCATS MIPE library collection: ARP1_JJKsccF8 cell viability assay (AID 1918928; note: nearly all actives have a fitted effect of over 40% in size). The settings on record: ARP1 myeloma cells viability, CellTiter-Glo ATP, 48 h; series mostly up to 45.8 µM. In a few lines:
(§2)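 500 cells/well; MIPE 4.0 library pinned in; 48 h, 37 °C, 5% CO2; CellTiter-Glo ATP luminescence. Controls: DMSO = 100% viability, medium only = 0%.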

Test [5] can be described thus: Quantitative High-Throughput drug screen in 47 multiple myeloma cell lines against the NCATS MIPE library collection: Karpas620_DSMZ cell viability assay (AID 1918959). Note: nearly all actives have a fitted effect of over 30% in size. The settings on record: Karpas620 myeloma viability, CellTiter-Glo ATP luminescence, 48 h; series mostly up to 45.8 µM. A digest of the protocol: (§3)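 We plated 500 myeloma cells per well, pinned in MIPE 4.0 compounds, and incubated for 48 hours at 37C. ATP was then quantified with CellTiter-Glo, with DMSO and media-only wells defining 100% and 0%.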

Test [6] can be described thus: Quantitative High-Throughput drug screen in 47 multiple myeloma cell lines against the NCATS MIPE library collection: KHM11_PLB cell viability assay (AID 1918962). Note: nearly all actives have a fitted effect of over 35% in size. As to conditions: KHM11 myeloma cell viability, CellTiter-Glo ATP luminescence, 48 h; series mostly up to 45.8 µM. In a few lines: as §3
A short description of test [7]: Quantitative High-Throughput drug screen in 47 multiple myeloma cell lines against the NCATS MIPE library collection: JIM3_ECACC cell viability assay (AID 1918963; note: nearly all actives have a fitted effect of over 35% in size). The settings on record: JIM3 myeloma viability, CellTiter-Glo ATP, 48 h; series mostly up to 45.8 µM. A digest of the protocol:
as §3

A short description of test [8]: Quantitative High-Throughput drug screen in 47 multiple myeloma cell lines against the NCATS MIPE library collection: INA6_PLB cell viability assay (AID 1918965; note: nearly all actives have a fitted effect of over 55% in size). The settings on record: INA6 myeloma viability, CellTiter-Glo ATP luminescence, 48 h; series mostly up to 45.8 µM. In a few lines:
(§4)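 Viability readout: CellTiter-Glo luminescence following 5 min room-temperature incubation with reagent. Prior exposure: 48 h, 37C, humidified 5% CO2, 500 cells per well.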

Test [9] in a line: Quantitative High-Throughput drug screen in 47 multiple myeloma cell lines against the NCATS MIPE library collection: JJN3_DSMZ cell viability assay (AID 1918966; note: nearly all actives have a fitted effect of over 50% in size). The settings on record: JJN3 myeloma cells viability, CellTiter-Glo ATP, 48 h; series mostly up to 45.8 µM. In a few lines:
as §1

The nature of test [10]: Quantitative High-Throughput drug screen in 47 multiple myeloma cell lines against the NCATS MIPE library collection: H1112_PLB cell viability assay (AID 1918967; note: nearly all actives have a fitted effect of over 30% in size). As to conditions: H1112 myeloma cells viability, ATP luminescence, 48 h; series mostly up to 45.8 µM. In a few lines: as §1
Test [11] can be described thus: Quantitative High-Throughput drug screen in 47 multiple myeloma cell lines against the NCATS MIPE library collection: Karpas25_ECACC cell viability assay (AID 1918968; note: nearly all actives have a fitted effect of over 35% in size). The settings on record: Karpas25 myeloma viability, CellTiter-Glo ATP, 48 h; series mostly up to 45.8 µM. A digest of the protocol:
as §1

Test [12] can be described thus: Quantitative High-Throughput drug screen in 47 multiple myeloma cell lines against the NCATS MIPE library collection: KMS27_JCRB cell viability assay (AID 1918970). Note: nearly all actives have a fitted effect of over 30% in size. As to conditions: KMS27 myeloma cells, CellTiter-Glo ATP viability, 48 h; series mostly up to 45.8 µM. A digest of the protocol:
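Each line is seeded at 500 cells per well and treated with library compounds for 48 hours under 37 °C, 5% CO2. CellTiter-Glo is then added for 5 min at room temperature before median relative luminescence is recorded.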

A short description of test [13]: Quantitative High-Throughput drug screen in 47 multiple myeloma cell lines against the NCATS MIPE library collection: KMS12BM_JCRB cell viability assay (AID 1918971). Note: nearly all actives have a fitted effect of over 35% in size. The settings on record: KMS12BM myeloma viability, CellTiter-Glo ATP, 48 h; series mostly up to 45.8 µM. In a few lines:
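CellTiter-Glo luminescence (ATP) after 48 h compound exposure, 37C/5% CO2; 500 cells/well; MIPE 4.0 approved/investigational drugs pinned in; DMSO = 100%, media only = 0% viability.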

Test [14] is described as follows: Quantitative High-Throughput drug screen in 47 multiple myeloma cell lines against the NCATS MIPE library collection: KMS12PE_JCRB cell viability assay (AID 1918972). Note: nearly all actives have a fitted effect of over 30% in size. As to conditions: KMS12PE myeloma viability, CellTiter-Glo ATP, 48 h; series mostly up to 45.8 µM. A digest of the protocol:
as §4

Test [15] is described as follows: Quantitative High-Throughput drug screen in 47 multiple myeloma cell lines against the NCATS MIPE library collection: KMM1_JCRB cell viability assay (AID 1918960). Note: nearly all actives have a fitted effect of over 30% in size. The settings on record: KMM1 myeloma viability, CellTiter-Glo ATP luminescence, 48 h; series mostly up to 45.8 µM. In a few lines: as §2
A short description of test [16]: Quantitative High-Throughput drug screen in 47 multiple myeloma cell lines against the NCATS MIPE library collection: Karpas417_ECACC cell viability assay (AID 1918961). As to conditions: Karpas417 myeloma viability, CellTiter-Glo ATP luminescence, 48 h; viability (% of DMSO): at 45.8 µM (top of the series). In a few lines: as §4
Test [17] can be described thus: Quantitative High-Throughput drug screen in 47 multiple myeloma cell lines against the NCATS MIPE library collection: JIM1_ECACC cell viability assay (AID 1918964). The settings on record: JIM1 myeloma viability, CellTiter-Glo ATP luminescence, 48 h; series mostly up to 45.8 µM. A digest of the protocol:
as §1

Test [18] is described as follows: Quantitative High-Throughput drug screen in 47 multiple myeloma cell lines against the NCATS MIPE library collection: KMS21BM_JCRB cell viability assay (AID 1918974). As to conditions: ATP luminescence, 48 h; viability: at 45.8 µM (top of the series) unless noted. A digest of the protocol:
as §1

Test [19] in a line: Quantitative High-Throughput drug screen in 47 multiple myeloma cell lines against the NCATS MIPE library collection: KMS20_JCRB cell viability assay (AID 1918973). Note: nearly all actives have a fitted effect of over 45% in size. The settings on record: CellTiter-Glo ATP, 48 h; series mostly up to 45.8 µM. A digest of the protocol:
as §1

Molecules are shown by their SMILES. Inconclusive results are not listed. A number with no mark means an inactive call. Active and inactive are the calls of the source. Calls come from the whole dose curve; as a rule, active = well fitted curve in the direction sought with a large enough effect; inconclusive = small, poorly fitted or top-dose-only effect, or another doubt; inactive = no such curve, though single readings can be large; an effect the other way counts as inactive or inconclusive.
Potency is the fitted concentration of half-maximal effect.

Turning to `COC(=O)Nc1ccc(-c2nc(N3CCOCC3)c3cnn(C4CCN(Cc5cccnc5)CC4)c3n2)cc1`, the Potency in test [1] was 0.0935 µM (active); in test [2], 1.48 µM (active); in [4], 0.0743 µM (active); in test [6], 0.059 µM (active); in [7], 1.18 µM (active); in test [8], 0.0469 µM (active). Besides, the Potency in [9] was 0.743 µM (active); in [10] it was 26.4 µM (active); in [11], 0.118 µM (active); in [13] it was 1.05 µM (active). Moreover, the Potency result in [3], in [5], in test [12] and in test [14] was “inactive” throughout.
On to `Cc1cc(Nc2cc(N3CCN(C)CC3)nc(Sc3ccc(NC(=O)C4CC4)cc3)n2)n[nH]1`, for which the Potency in test [1] was 3.72 µM (active); in [2], 14.8 µM (active); in test [3], 0.372 µM (active); in test [4], 7.43 µM (active); in test [5] it was 0.0332 µM (active); in test [15], 5.9 µM (active). The Potency in test [16] was 7.43 µM (active); in test [6], 1.32 µM (active); in test [7], 5.26 µM (active); in test [17], 6.62 µM (active); in test [8], 16.6 µM (active); in test [9], 16.6 µM (active). Moreover, the Potency in test [11] is 18.7 µM (active); in test [14] it was 0.166 µM (active).
For the compound `COc1ccc(OC)c(-c2nnc3ccc(-c4ccc(OC)c(O[C@@H]5CCOC5)c4)nn23)c1`, the Potency in test [1] was 9.35 µM (active); in test [2], 16.6 µM (active); in test [4], 18.7 µM (active); in [5], 8.33 µM (active); in test [15] it was 8.33 µM (active); in [16] it was 10.5 µM (active). The Potency is 7.43 µM (active) in [6]; 8.33 µM (active) in test [7]; 8.33 µM (active) in test [17]; 5.9 µM (active) in test [8]; 16.6 µM (active) in [9]; 13.2 µM (active) in [10]. The Potency in test [11] was 6.62 µM (active); in test [12], 8.33 µM (active); in test [13] it was 10.5 µM (active); in test [14], 7.43 µM (active); in test [18], 7.43 µM (active).
Turning to `CCC[C@H](NC(=O)C(C#N)=Cc1cccc(Br)n1)c1ccccc1`, the Potency in test [1] was 1.32 µM (active); in test [2], 2.96 µM (active); in test [4] it was 4.18 µM (active); in [5], 6.62 µM (active); in test [16], 5.9 µM (active); in test [6], 1.32 µM (active). The Potency was 1.48 µM (active) in [7]; 1.32 µM (active) in test [8]; 2.35 µM (active) in test [10]; 1.48 µM (active) in [11]; 2.96 µM (active) in test [13].
Take `COc1cc(C(=O)NS(=O)(=O)c2ccccc2C)ccc1Cc1cn(C)c2ccc(NC(=O)OC3CCCC3)cc12`: the Potency in [1] was 14.8 µM (active); in [2], 16.6 µM (active); in [4] it was 18.7 µM (active); in [6], 10.5 µM (active); in test [7] it was 16.6 µM (active); in [8], 10.5 µM (active). The Potency is 20.9 µM (active) in test [10], 8.33 µM (active) in test [11], 26.4 µM (active) in test [13] and 6.62 µM (active) in [19]. Further, the Potency result in test [5], in [16] and in [17] was “inactive” each time.

The values are drawn from PubChem BioAssay (NCATS).
